This excerpt belongs to a sample that is enriched for hits.
HT1080 IDH1KD tx: toxicity to HT-1080 IDH1 knockdown cells (counter line) | HT-1080 IDH1 knockdown viability, ATP luminescence, 48 h | Potency, µM (highest dose often 46.1 µM), inactives show at the top dose activity, negative = toxicity, hits mostly cytotoxic | 360,000 tested, 2% active | AID 686971;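 further: potency means the concentration at half of the fitted maximal effect; 0% = DMSO wells and -100% = cell-free medium wells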
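Using the IDH1-knockdown HT-1080 line run in the same batch and compound series as the NT line, viability after 48 h at 37 °C was determined by CellTiter-Glo luminescence and expressed as % activity.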
DT40 TDP1 CPT: DT40-hTDP1 cell growth loss with CPT. chicken DT40 Tdp1-/-;hTDP1 cells + 20 nM CPT, ATP luminescence, 48 h. Potency, µM (top dose mostly 46.2 µM), for the others: at the highest dose activity change, negative = growth inhibition, usual class: inhibitors. 420,000 tested, 12% active. AID 686979; further: potency means the concentration at half of the fitted maximal effect; nearly all actives have a fitted effect of over 55% in size
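Chicken DT40 Tdp1-/- cells complemented with human TDP1, 400 cells/well, exposed to compounds plus 20 nM camptothecin for at least 48 h at 37 C; viability read as ATP content by CellTiter-Glo luminescence.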
12-LOX inh: blocks human arachidonate 12S-lipoxygenase | P18054 | purified 12hLO, xylenol orange hydroperoxide absorbance | Potency, µM (doses to about 108 µM), without a hit: at the highest dose activity change, negative = inhibition, hits mostly inhibitors | 580,000 tested, 1.1% active | AID 1671190; further: potency means the concentration at half of the fitted maximal effect
Target sequence (P18054 whole entry, looked up): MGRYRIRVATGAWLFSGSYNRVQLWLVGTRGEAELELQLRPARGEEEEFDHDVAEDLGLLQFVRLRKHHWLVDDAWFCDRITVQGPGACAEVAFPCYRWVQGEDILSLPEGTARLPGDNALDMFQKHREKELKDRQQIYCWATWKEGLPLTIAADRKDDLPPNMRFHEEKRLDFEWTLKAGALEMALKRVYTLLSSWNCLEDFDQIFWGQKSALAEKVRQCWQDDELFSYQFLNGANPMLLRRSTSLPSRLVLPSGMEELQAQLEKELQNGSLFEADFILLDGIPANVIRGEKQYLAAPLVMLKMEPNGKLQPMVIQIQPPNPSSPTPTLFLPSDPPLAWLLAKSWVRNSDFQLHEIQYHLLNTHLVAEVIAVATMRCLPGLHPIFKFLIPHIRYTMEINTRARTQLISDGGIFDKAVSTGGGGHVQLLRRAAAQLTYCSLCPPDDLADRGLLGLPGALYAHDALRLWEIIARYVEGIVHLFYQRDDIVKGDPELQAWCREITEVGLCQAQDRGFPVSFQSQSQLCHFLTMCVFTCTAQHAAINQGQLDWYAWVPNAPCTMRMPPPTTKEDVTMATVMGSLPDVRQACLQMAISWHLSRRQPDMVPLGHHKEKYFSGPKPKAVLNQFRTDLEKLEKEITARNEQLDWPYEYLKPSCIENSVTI
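Purified human 12hLO at 150 nM in 25 mM Hepes, 0.01% Triton X-100, pH 7.0, preincubated 15 min at room temperature with compound. Reaction started with 40 uM arachidonic acid, 30 min at room temperature. Hydroperoxide measured by Fe-xylenol orange, 573/405 nm absorbance ratio.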
HT1080-NT tox: kills 2HG-producing HT-1080-NT fibrosarcoma cells; HT-1080-NT fibrosarcoma viability, CellTiter-Glo ATP luminescence, 48 h; Potency, µM (doses to about 46.1 µM), without a hit: at the top dose activity, negative = less viability, usual class: cytotoxic; 360,000 tested, 1.6% active;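 further: NT is the 2HG producing partner of a matched IDH1 knockdown line; potency means the concentration at half of the fitted maximal effect; 0% = DMSO-treated cells and -100% = media-only wells without cells; nearly all actives have a fitted effect of over 55% in size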
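Fibrosarcoma NT cells, 750 per well in 5% FBS RPMI, were exposed to compound for 48 hours. Viability: CellTiter-Glo luminescence.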
IL1B secr inh: inhibitors of inflammasome signaling (IL-1 beta secretion). 360,000 tested, 4.7% active. AID 743279. activity change, % at 57.5 µM. THP-1 LPS/ATP IL-1B secretion, AlphaLISA, 16 h; stronger effect = lower value; in the data active means activity change below about -50%; inconclusive means mostly about -30% to -49%
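THP-1 cells pretreated 1 hr with compounds (up to 57.5 uM final), then stimulated with LPS (250 ng/mL final) plus ATP (1.25 mM final); secreted IL-1B measured by AlphaLISA after 16 hr, decreased signal indicating inhibition.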
TDP1 cell noCPT: qHTS for Inhibitors of human tyrosyl-DNA phosphodiesterase 1 (TDP1): qHTS in cells in absence of CPT. Potency, µM (doses to about 46.2 µM), without a hit: at the highest dose activity change, negative = growth inhibition, most hits filed as inhibitors. 420,000 tested, 15% active. DT40 Tdp1-/- hTDP1 cells, no CPT, ATP luminescence, 48 h. AID 686978, 2013; further: potency means the concentration at half of the fitted maximal effect; nearly all actives have a fitted effect of over 55% in size
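Compound effects on proliferation are scored in DT40 Tdp1-/-;hTDP1 cells in the absence of CPT. ATP levels (CellTiter-Glo luminescence) are recorded after a ≥48 hr, 37 °C incubation.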
An asterisk follows results filed as active; ? = inconclusive; . = not tested or not shown; ! = not confirmed by another sample; [ ] = remark or other dose. Unless noted, the call rests on the fitted dose curve; in most records, active means well fitted curve in the direction sought with a large enough effect; inconclusive means small, poorly fitted or top-dose-only effect, or another doubt; inactive means no such curve, though single readings can be large; an effect the other way counts as inactive or inconclusive. Unless noted, on the % scale 0 is the no-effect control and ±100 the full control effect.

SMILES | HT1080 IDH1KD tx | DT40 TDP1 CPT | 12-LOX inh | HT1080-NT tox | IL1B secr inh | TDP1 cell noCPT
CCOC(=O)[C@]12CCCC=C1N(Cc1ccc(Cl)cc1Cl)C(=O)[C@H](CC(=O)NCC1CCCCC1)C2 | ? | 23µM* | -8% | ? | -62* | ?
CCOc1ccccc1NC(=O)/C(C#N)=C/c1c(C)nn(-c2ccc(F)cc2)c1Cl | -6% | 13µM* | -6% | -7% | -10 | -20%
OC(CCN1CCCCC1)(c1ccccc1)c1ccccc1 | 6% | ? | 8% | 3% | 3 | ?
CSc1cccc(NC(=O)Nc2ccccc2OCc2cc(=O)n3cc(C)ccc3n2)c1 | . | 23µM* | -5% | . | . | 21µM*
Cc1cc(N2CCN(C)CC2)nc2ccc(NC(=O)CCC(=O)N3CCN(c4ccc([N+](=O)[O-])cc4)CC3)cc12 | 16µM* | 26µM* | -17% | 21µM* | -22 | 18µM*
Cc1nc2cc(NC(=O)c3ccc[n+]([O-])c3)ccc2o1 | . | . | -24% | . | . | .
CCOC(=O)C1CCN(S(=O)(=O)c2ccc(C)cc2)CC1 | 9% | -10% | 0%[57.4 µM] | -2% | 39 | -2%
Cc1ccc(NS(=O)(=O)c2ccc(F)cc2F)cc1S(N)(=O)=O | . | . | -15% | . | . | .
Cc1ccc(NC(=O)/C=C/c2ccco2)cc1F | . | 7.3µM* | ? | . | . | 9.2µM*
CCCCn1cnc2c1c(=O)n(CC(=O)Nc1ccc(F)c(F)c1)c(=O)n2CCCC | . | . | -4% | . | . | .
CC(C)NC(=O)C(=O)N1CCN(c2ccnc3c(F)ccc(F)c23)CC1 | . | . | -1% | . | . | .
CN(C)c1nccc(N(Cc2ccccc2)Cc2ccccc2)c1C#N | -2%[9.24 µM] | 18µM* | 3.2µM* | -18% | -13 | 29µM*
O=C(O)c1ccc(NC(=O)c2ccc(Br)o2)c(NC(=O)c2ccc(Br)o2)c1 | . | . | 1% | . | . | .
COc1ccc(S(=O)(=O)N2CCOC23CCN(S(=O)(=O)c2ccc(Cl)cc2)CC3)cc1 | -1% | ? | -2% | 8% | -7 | ?
CC(C)(C)c1ccc(-n2ncc3c2CCCC3NC(=O)C2(C(N)=O)CC2)cc1 (configuration not stated) | ? | 5.8µM* | 0% | ? | ? | 1.8µM*
Cc1cc(C)c(S(=O)(=O)Nc2ccc(Cl)c(N3CCCS3(=O)=O)c2)c(C)c1 | . | . | 89% | . | . | .
Cc1ccc(NC(=S)N2CCC(c3nc4ccccc4s3)CC2)cc1 | 4%[9.24 µM] | ? | ? | ? | -50* | ?
CC(C)OC(=O)/C(C#N)=C\c1ccc(-c2ccccc2Cl)o1 | . | . | 12% | . | . | .
Cc1cccc(C)c1OCC(=O)N[C@@H](Cc1ccccc1)[C@@H](O)C[C@H](Cc1ccccc1)NC(=O)[C@H](C(C)C)N1CCCNC1=O | . | 7.9µM* | -6%[57.4 µM] | . | . | 19µM*
O=C(N/N=C/c1cn(-c2ccccc2)nc1-c1cccs1)c1ccc(Cl)cc1 | -17% | ? | -7% | -9% | -29 | ?
O=C(Nc1ccc(N2CCOCC2)cc1)c1cc2c(s1)CCCC2 | ? | ? | ? | -11% | -79* | ?
CS(=O)(=O)N1CCC(OC2CCN(C(=O)Nc3ccc(Cl)cc3F)CC2)CC1 | . | . | 44% | . | . | .
CCN(C(=O)C1CCCCC1)C1CC1 | . | . | -23% | . | . | .
FC(F)Oc1ccc(CNC23CC4CC(CC(C4)C2)C3)cc1 | . | . | 11% | . | . | .
CC(C)NC(=S)N/N=C/c1cccs1 | -13% | 0.92µM* | -21% | -2% | -1 | 0.82µM*
SMILES | HT1080 IDH1KD tx | DT40 TDP1 CPT | 12-LOX inh | HT1080-NT tox | IL1B secr inh | TDP1 cell noCPT
CN1CCN(S(=O)(=O)c2cccc(C(=O)N3C[C@@H]4CCN[C@@H]4C3)c2)CC1 | . | . | 87% | . | . | .
O=C(Nc1ccc(N2CCCC2)c(S(=O)(=O)Nc2cccc(C(F)(F)F)c2)c1)c1cccs1 | -26% | ? | -24% | -28% | ? | 15µM*
CN(C)Cc1ccc(CNC(=O)c2nn(-c3ccc(F)cc3)c3c2CCC3)cc1 | . | . | 2% | . | . | .
CC(=O)[C@H]1CC[C@H]2[C@@H]3C=CC4=CC(=O)CC[C@@]4(C)[C@@H]3CC[C@]12C | 3% | 15µM*! | -28% | 18% | 3 | 13µM*
O=C(NCc1cc2n(n1)CCN(C1CCCCC1)C2)Nc1cccc(F)c1 | . | . | 7% | . | . | .
CN(C)c1nccnc1OC1CCN(C(=O)CC2CCCC2)C1 (configuration not stated) | . | . | 17% | . | . | .
CC(C)Cc1cc(CNC(=O)C(c2ccccc2F)N(C)C)on1 (configuration not stated) | . | . | -24% | . | . | .
CC(C)CCn1c(SCc2ccc(Cl)cc2)nc2c1c(=O)[nH]c(=O)n2C | 1% | 16µM* | ? | 2% | -14 | 18µM*
c1ccc(-c2ccc(OCCCn3cncn3)cc2)cc1 | -29% | ? | 1.4µM* | -9% | -23 | ?
CCc1nc2c(OCC3CCCCC3)cccn2c1N(C)C(=O)c1ccccc1F | ? | ? | -1% | ? | -18 | 16µM*
CSCCOC(=O)C1=C(C)NC(=O)CC1c1ccccc1Cl (configuration not stated) | -2% | ? | -14% | -4% | 0 | ?
CCCn1nc(SCC(=O)OCC)n2c(=O)c3c(nc12)-c1ccccc1CC3(C)CC (configuration not stated) | . | . | 3% | . | . | .
CN(C)S(=O)(=O)Oc1cccc(C(=O)Nc2ccc([N+](=O)[O-])cc2)c1 | ? | ? | -2% | -22% | 8 | 8.2µM*
O=C(CSc1nnc(CNc2ccc(F)cc2)n1CC1CCCO1)Nc1ccccc1 (configuration not stated) | -3% | 21µM* | -12% | 0% | -12 | ?
O=C(/C=C/c1cccc([N+](=O)[O-])c1)Nc1cccc(NC(=O)c2ccco2)c1 | -2% | ? | -18% | 0% | -95* | 16µM*
COc1ccc(C(C(=O)NC2CCCC2)N(C(=O)c2snc(-c3ccc(F)cc3)c2N)c2ccccc2)cc1 (configuration not stated) | 0% | 15µM* | 0% | 5% | 14 | 21µM*
Cc1cc(N2CCN(C(=O)c3ccoc3)CC2)n2nc(-c3ccccc3)cc2n1 | -2% | ? | 0% | -5% | -10 | 18µM*
CCOc1ccc(NC(=O)COC(=O)Cc2ccc(S(=O)(=O)N3CCOCC3)s2)cc1 | 25% | 10% | ? | 0% | 32 | 3%
OCCC1CN(Cc2c(O)ccc3ccccc23)CCN1CCc1ccccc1 (configuration not stated) | 1% | ? | 7.1µM* | -18% | -6 | ?
